About 83,000 compounds went through this panel and 20% of them were active in at least one assay; those are over-represented in the sample as a whole.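 In brief: 96-well plates, 48 h treatment, single concentration, percent growth endpoint.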 The source made the active and inactive calls. How the source made its calls: active means growth percent below 10; inactive means the rest.

This assay relates to NCI/ADR-RES ovarian. Nature of the assay: NCI-60 one-dose screen, 48 h (100 = growth as untreated, 0 = no growth, -100 = all killed). The settings on record: 10 µM unless noted.
For `ClCCN(CCCl)C(c1ccccc1)c1ccc(Cl)cc1` (stereo not given), the growth was 79% (inactive). The figure for `CCCCn1cc(C(=O)/C(C#N)=C/c2cc3ccccc3nc2Cl)c2cc(OC)ccc21` is 91.7% (inactive). The figure for `CCCCNCCc1ccccn1` is 105% (inactive); for `CC(=O)C1C(=O)N(C)C(=O)N(C)C1=O` it is 113% (inactive).

Consider `CC1(C)N=C(N)N=C(N)N1c1cccc(C(=O)Nc2cccc(S(=O)(=O)F)c2)c1`, for which the growth is 104% (inactive).

Take `C[C@]12CC[C@@H]3C4=C(CC[C@H]3[C@@H]1CC[C@@H]2O)CC(=O)CC4`: the growth was 95.8% (inactive).

`Oc1ccccc1OB(Oc1ccccc1O)N(CCCl)CCCl`: the growth is 85% (inactive).

`NC(Cc1ccc2c(c1)OCO2)c1ccc2c(c1)OCO2` (stereo not given): the growth was 107% (inactive). For `COc1ccc(-c2ccc(OC)c(OC)c2OC)cc1`, the growth was -20% (active). Regarding `CC[C@@]1(C2O[C@@H](C3O[C@@](O)(CC)[C@H](C)C[C@@H]3C)C[C@@H]2C)CC[C@H]([C@]2(C)CCC3(C[C@H](O)[C@@H](C)[C@@H]([C@H](C)[C@@H](OC)[C@H](C)C(=O)O)O3)O2)O1` (stereo not given in full), the growth is 31.1% (inactive). The figure for `CC1(C)N=C(N)N=C(N)N1c1ccc(CCCCc2ccc(S(=O)(=O)F)cc2)c(Cl)c1` is 103% (inactive); for `COc1ccc(C2=NN(c3ccccc3)C(c3sc(N(CCCl)CCCl)nc3Cl)C2)cc1` (stereo not given) it is 95.7% (inactive); for `N#CC1c2ccccc2C=CN1C(=O)c1ccc(N(CCCl)CCCl)cc1` (stereo not given) it is 83.4% (inactive). Take `CSc1ccccc1NP1(=O)OCC(C)([N+](=O)[O-])CO1` (stereo not given): the growth was 109% (inactive).

`Cc1ccc(N)cc1[As]=[As]c1cc(N)ccc1C` (stereo not given): the growth was 53.8% (inactive). Turning to `C/C(=N/OC(=O)N(C)C)c1cc(Cl)ccc1Cl`, the growth is 99.4% (inactive).

Consider `CCC(C)[C@H]1O[C@]2(C=C[C@@H]1C)C[C@@H]1C[C@@H](C/C=C(\C)[C@@H](OC3C[C@H](OC)C(O[C@H]4C[C@H](OC)[C@@H](O)[C@H](C)O4)[C@H](C)O3)[C@@H](C)/C=C/C=C3\CO[C@@H]4[C@H](O)C(C)=C[C@@H](C(=O)O1)[C@]34O)O2` (stereo not given in full), for which the growth was 7.16% (active). The figure for `CC1(C)N=C(N)N=C(N)N1c1ccc(CCCCc2ccc(S(=O)(=O)F)cc2)cc1` is 113% (inactive); for `Cc1ccc(C(=O)C2CN(C)CCC2(O)c2ccc(C)cc2)cc1` (stereo not given) it is 103% (inactive); for `O=S(=O)(O)c1ccc(-c2ccc([As](=O)(O)O)cc2)cc1` it is 108% (inactive). For `O=C1NC(=O)C(CN2C(=O)C3(c4ccccc42)[C@H](Cl)C(=O)N3c2ccccc2)C(=O)N1` (stereo not given in full), the growth was 86.7% (inactive). As for `O=[N+]([O-])c1cc([N+](=O)[O-])c(Cl)c(Cl)c1Cl`, the growth is 21.4% (inactive). Next, `C=CCC1(CC)C(=O)NC(=S)NC1=O`: 104% (inactive); `C/C(=N/OC(=O)N(C)C)c1ccc(Cl)cc1Cl`: 96.7% (inactive). The figure for `CCC[CH2][Sn]([CH2]CCC)([CH2]CCC)[O]C(=O)CC` is -87% (active); for `O=C(NCc1ccc([N+](=O)[O-])cc1)Nc1ccc(S(=O)(=O)F)cc1` it is 78.3% (inactive); for `n1nc(-c2nonc2-c2nn[nH]n2)n[nH]1` it is 104% (inactive). Take `CNC(=O)Oc1ccccc1-c1ccccc1`: the growth is 108% (inactive). Regarding `CC1(C)N=C(N)N=C(N)N1c1ccc(OCCCCOc2ccc(S(=O)(=O)F)cc2)c(Cl)c1`, the growth is 103% (inactive). Turning to `CCCCOC(=O)c1ccccc1C(=O)O.CCCCOC(=O)c1ccccc1C(=O)O.[Cu+2]`, the growth is 111% (inactive). On to `O=[N+]([O-])c1ccc2cnn(CSP(=S)(c3ccccc3)c3ccccc3)c2c1`, for which the growth is 49.8% (inactive).

`NC(=O)C(Cl)Cl`: the growth is 114% (inactive). As for `CCN(CC)c1ccc(C=C2C(=O)NC(=S)NC2=O)cc1`, the growth was 100% (inactive). The figure for `Clc1ccc(SSC(Cl)(Cl)Cl)cc1` is 117% (inactive); for `[O]=[Sn]([CH]1CCCCC1)[CH]1CCCCC1` it is -83.2% (active); for `ClCCN(CCCl)c1nc(Cl)c(C2CC(c3ccccc3)=NN2c2ccccc2)s1` (stereo not given) it is 103% (inactive). Next, `CC(=O)C1CCC2C3CC=C4CC(OC(=O)Cc5ccc(N(CCCl)CCCl)cc5)CCC4(C)C3CCC12C` (stereo not given): 96.2% (inactive); `Cc1ccccc1O`: 100% (inactive); `O=[N+]([O-])c1ccccc1N1CCNCC1`: 93.6% (inactive).

Take `CC(=O)Nc1ccc(C=C2C(=O)NC(=O)NC2=O)cc1`: the growth was 108% (inactive).
